Source: PubChem
Shown are actives, neighbours in structure and some others; about 2.5% of the full set was active somewhere.
TMEM16A act: activates or potentiates the mouse TMEM16A chloride channel. B-score at 10 µM. AID 623877. HEK293 TMEM16A/YFP-H148Q/I152L, iodide quench fluorescence; stronger effect = lower value. Q8BHY3. hit rate 0.3% among 340,000;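 active = fluorescence-ratio B-score plate-corrected deviation score at least 3 library SD below zero, with starting fluorescence score within 5 deviations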;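 note: channel opened by trigger with iodide after compound preincubation; score built on the fluorescence ratio of max minus min over baseline; more negative score means more quench and so TMEM16A activation or potentiation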
Target sequence (Q8BHY3 whole entry, looked up): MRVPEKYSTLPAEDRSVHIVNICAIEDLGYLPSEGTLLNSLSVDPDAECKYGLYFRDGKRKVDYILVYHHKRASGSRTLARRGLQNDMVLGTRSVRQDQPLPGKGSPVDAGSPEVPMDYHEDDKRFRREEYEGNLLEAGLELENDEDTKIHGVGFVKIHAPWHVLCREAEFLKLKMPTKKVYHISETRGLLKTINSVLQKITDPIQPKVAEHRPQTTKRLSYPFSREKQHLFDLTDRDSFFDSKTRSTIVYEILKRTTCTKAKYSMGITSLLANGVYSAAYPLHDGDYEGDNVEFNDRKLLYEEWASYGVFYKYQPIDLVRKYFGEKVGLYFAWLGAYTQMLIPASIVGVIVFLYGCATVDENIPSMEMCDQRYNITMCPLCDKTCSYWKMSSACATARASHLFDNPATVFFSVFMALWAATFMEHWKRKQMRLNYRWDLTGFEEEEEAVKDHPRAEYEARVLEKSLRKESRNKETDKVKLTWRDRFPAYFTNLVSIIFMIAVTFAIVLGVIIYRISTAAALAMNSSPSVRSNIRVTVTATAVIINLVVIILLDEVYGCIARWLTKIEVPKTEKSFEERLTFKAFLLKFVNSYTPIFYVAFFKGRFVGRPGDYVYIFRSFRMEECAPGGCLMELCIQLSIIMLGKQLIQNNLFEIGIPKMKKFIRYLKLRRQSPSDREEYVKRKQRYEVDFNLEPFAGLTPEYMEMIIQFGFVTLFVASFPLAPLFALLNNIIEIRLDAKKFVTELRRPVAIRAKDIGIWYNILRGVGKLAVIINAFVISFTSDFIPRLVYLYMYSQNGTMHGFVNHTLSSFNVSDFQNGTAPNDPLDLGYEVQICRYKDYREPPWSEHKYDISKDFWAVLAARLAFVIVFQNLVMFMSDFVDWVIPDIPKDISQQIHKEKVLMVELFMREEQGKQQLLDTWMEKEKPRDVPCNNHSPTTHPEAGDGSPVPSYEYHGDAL
ANO1 block: mouse TMEM16A channel inhibition, primary screen | Q8BHY3 | HEK293 TMEM16A/YFP iodide influx fluorescence, ionomycin | normalized B-score (activity score, 25-100; higher = stronger inhibition) at 10 µM | hit rate 1.2% among 310,000 | AID 588511;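 active = ratio plate-corrected score three or more library SD toward inhibition, starting fluorescence score within five deviations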;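 note: score derived from kinetic fluorescence span divided by baseline fluorescence per well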
697 NFkB inh: lowers PMA/ionomycin-induced NF-kB signal in 697 B cells; inhibition, % at 4 µM; 697 B-cell NF-kB luciferase reporter, 16 h; hit rate 0.33% among 330,000; AID 435022; in the data active = inhibition above about 35%
Jurkat NFkB inh: lowers PMA/ionomycin-induced NF-kB signal in Jurkat cells; PMA/ionomycin-induced NF-kB luciferase reporter, luminescence; inhibition, % at 4 µM; hit rate 0.53% among 330,000; AID 435003; in the data active = inhibition above about 50%
KLF5 inhibitor: suppresses KLF5 promoter-driven expression; DLD-1 KLF5 promoter-luciferase reporter, luminescence; inhibition, % at 5 µM; hit rate 0.23% among 290,000;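 active = inhibition above a per-plate limit of that plate's mean compound inhibition plus 3 SD, cut at about 60% in these data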;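 note: higher means less KLF5 promoter-driven luciferase light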
aSyn UTR inh: MLPCN primary screen, SNCA 5' untranslated region. hit rate 0.82% among 300,000. alpha-synuclein 5'UTR reporter, inhibitor activity. inhibition, % (tested at 7.5 µM). AID 1813; in the data active = inhibition above about 60%;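 note: H4 neuroglioblastoma cells stably carrying SNCA 5'UTR luciferase fusion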
KLF5 inh confirm: confirmation of KLF5 inhibitors; shares compounds with KLF5 inhibitor; inhibition, % at 4 µM; AID 1834; hit rate 79% among 610; DLD-1 KLF5 promoter firefly luciferase reporter, luminescence;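 active = inhibition above a set limit taken from the earlier primary screen, cut at about 63% in these data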
IEC-6 tox trip: rat IEC-6 cytotoxicity, KLF5 inhibitor counter-screen; shares compounds with KLF5 inhibitor; IEC-6 rat intestinal cells, viability luminescence; inhibition, % at 4 µM; hit rate 56% among 610; AID 1905; in the data active = inhibition above about 23%;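 note: cells exposed to compounds for 48 hours before viability read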
Jurkat NFkB conf: inhibitors of the PMA/ionomycin-induced NF-kB reporter in Jurkat cells, retest. Jurkat NF-kB luciferase, 16 h. hit rate 27% among 2,700. AID 435020. shares compounds with Jurkat NFkB inh. inhibition, % at 4 µM;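 active = inhibition reaching about 45% at 4 µM in either replicate, limit read from the data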
Each line names hits and unclear results; the compound was inactive in the other large screens (follow-up assays come after a bar, where shown).

O=C(Nc1nnc(-c2ccc(Cl)cc2)o1)C1CCCCC1	none (no result: KLF5 inhibitor)
CCCCCC(=O)N[C@@H](c1ccccc1)[C@@H](O)C(=O)O[C@H]1C[C@@]2(O)[C@@H](OC(=O)c3ccccc3)C3[C@](C)(C(=O)[C@H](OC(C)=O)C(=C1C)C2(C)C)[C@@H](O)C[C@H]1OC[C@@]31OC(C)=O (stereo partly specified)	Jurkat NFkB inh 71.9, KLF5 inhibitor 66.1, aSyn UTR inh 87.2 | KLF5 inh confirm 83.6 | IEC-6 tox trip 87.9 | Jurkat NFkB conf 55.5
COCCn1c(C)cc(C2=NNC(=Nc3ccccc3F)SC2)c1C	Jurkat NFkB inh 68.9, KLF5 inhibitor 88.6, aSyn UTR inh 91.4 | KLF5 inh confirm inactive | IEC-6 tox trip inactive | Jurkat NFkB conf 87.7
Cc1ccc(-c2nc(-c3ccccn3)no2)cc1	Jurkat NFkB inh 69.2, KLF5 inhibitor 88.2, aSyn UTR inh 99.3 | KLF5 inh confirm 99.6 | IEC-6 tox trip 41.6 | Jurkat NFkB conf 79.2
Cc1ccc2nc(N3CCN(S(=O)(=O)c4ccc5c(c4)OCCO5)CC3)c(C#N)cc2c1	none
CCN(CC)c1ccc(/C=N/N=C(N)N)c(O)c1	Jurkat NFkB inh 76.6, KLF5 inhibitor 74.7, aSyn UTR inh 86.9 | KLF5 inh confirm 77.3 | IEC-6 tox trip 66.6 | Jurkat NFkB conf inactive
CC(=O)NC(c1ccc(C(C)C)cc1)c1ccc2cccnc2c1O (stereo unspecified)	Jurkat NFkB inh 51.4, KLF5 inhibitor 81.2, aSyn UTR inh 66.9 | KLF5 inh confirm 82.2 | IEC-6 tox trip 82.8 | Jurkat NFkB conf 73.5
Cc1cc(C)c[n+](CC(=O)c2c(C)cc(C)c([N+](=O)[O-])c2C)c1	none
CCN(CC)S(=O)(=O)c1ccc(N/N=C/c2cc(OC)ccc2O)nc1	Jurkat NFkB inh 51.7, KLF5 inhibitor 67.7, aSyn UTR inh 86.8 | KLF5 inh confirm 74.4 | IEC-6 tox trip inactive | Jurkat NFkB conf inactive
Brc1ccc2[nH]c3c(c2c1)CCC3	none
O=[N+]([O-])c1ccc(O)c(/C=N/Nc2ccc(Cl)nn2)c1	Jurkat NFkB inh 53.4, KLF5 inhibitor 67.0, aSyn UTR inh 100.1 | KLF5 inh confirm 76.2 | IEC-6 tox trip 37.9 | Jurkat NFkB conf 78.2
CCOC(=O)C(C)Oc1cccc2c(=O)n(CC(=O)NCc3ccco3)ccc12 (stereo unspecified)	Jurkat NFkB inh 56.5, KLF5 inhibitor 76.9, aSyn UTR inh 73.0 | KLF5 inh confirm 80.5 | IEC-6 tox trip 55.5 | Jurkat NFkB conf inactive
NC1=NC(=O)C(Cc2ccc(OC(F)(F)F)cc2)S1 (stereo unspecified)	none
O=C(NCCc1ccccc1)c1ccc2c(c1)OCCO2	Jurkat NFkB inh 54.2, KLF5 inhibitor 96.9, aSyn UTR inh 105.8 | KLF5 inh confirm 95.1 | IEC-6 tox trip inactive | Jurkat NFkB conf 69.6
CCCCN1C(=O)C(O)(c2ccccc2)c2cc(Br)ccc21 (stereo unspecified)	none
Cc1ccc(NC(=O)c2ccccc2NS(=O)(=O)c2ccc(Cl)s2)cc1	none
CCCCC(=O)NC(c1ccc(C(C)C)cc1)c1ccc2cccnc2c1O (stereo unspecified)	Jurkat NFkB inh 60.7, KLF5 inhibitor 68.7, aSyn UTR inh 111.8 | KLF5 inh confirm 79.7 | IEC-6 tox trip 45.5 | Jurkat NFkB conf 82.0
O=C(c1cc(-c2ccc(Cl)cc2Cl)on1)N1CCCCCC1	none | Jurkat NFkB conf inactive
Cc1ccc(C(=O)O/N=C(\N)c2ccccn2)c(Cl)c1	Jurkat NFkB inh 65.2, KLF5 inhibitor 96.0, aSyn UTR inh 107.6 | KLF5 inh confirm 74.8 | IEC-6 tox trip inactive | Jurkat NFkB conf 79.2
O=C(NC1CCCCC1)C(c1ccccc1F)N(C(=O)c1csnn1)C1CCCC1 (stereo unspecified)	none
Cc1ccccc1-n1nnnc1Sc1nnnn1-c1ccccc1	none (no result: aSyn UTR inh)
CCOc1ccccc1NS(=O)(=O)c1ccc(-c2cnc(C3CC3)o2)cc1	Jurkat NFkB inh 55.3, KLF5 inhibitor 77.5 | KLF5 inh confirm 82.7 | IEC-6 tox trip 64.0 | Jurkat NFkB conf 58.2
CCOc1ccc(NC(=O)CCC(=O)Oc2ccc(C)cc2)cc1	none
O=C(c1ccccc1)c1cc([N+](=O)[O-])ccc1N1CCOCC1	Jurkat NFkB inh 50.9, KLF5 inhibitor 73.6, aSyn UTR inh 101.3 | KLF5 inh confirm 72.4 | IEC-6 tox trip 57.7 | Jurkat NFkB conf 49.5
Cc1c(C)c2ccc(OCC(=O)Nc3ccccn3)c(C)c2oc1=O	Jurkat NFkB inh 91.0, KLF5 inhibitor 91.3, aSyn UTR inh 109.5 | KLF5 inh confirm inactive | IEC-6 tox trip inactive | Jurkat NFkB conf 93.6
CCOc1ccc(N(CC(=O)Nc2ccccc2OCC)S(=O)(=O)c2c(C)noc2C)cc1	Jurkat NFkB inh 57.3, KLF5 inhibitor 74.9, aSyn UTR inh 95.0 | KLF5 inh confirm 79.4 | IEC-6 tox trip 58.6 | Jurkat NFkB conf 61.6
COc1ccc2[nH]c3c(C)c4ccncc4c(C)c3c2c1	Jurkat NFkB inh 52.0, KLF5 inhibitor 74.8, aSyn UTR inh 109.3 | KLF5 inh confirm 76.8 | IEC-6 tox trip 59.0 | Jurkat NFkB conf inactive
O=[N+]([O-])c1ccc2nc(-c3ccc(Cl)cc3)[nH]c2c1	none
CN1CCN(C(c2ccc(C(F)(F)F)cc2)c2ccc3cccnc3c2O)CC1 (stereo unspecified)	none (no result: TMEM16A act)
CCCC(=O)NC(c1ccc(OC)cc1)c1ccc2cccnc2c1O (stereo unspecified)	Jurkat NFkB inh 62.0, KLF5 inhibitor 90.3, aSyn UTR inh 129.2 | KLF5 inh confirm 96.2 | IEC-6 tox trip 91.7 | Jurkat NFkB conf 59.5
COc1cc2c(c(OC)c1OC)-c1ccc(NC(=O)c3ccccc3)c(=O)cc1[C@@H](NC(C)=O)CC2	KLF5 inhibitor 77.3 | KLF5 inh confirm 64.5 | IEC-6 tox trip 49.4 | Jurkat NFkB conf inactive
Cc1cc(=O)n2cn[nH]c2n1	none (no result: ANO1 block, 697 NFkB inh, Jurkat NFkB inh, KLF5 inhibitor, aSyn UTR inh)
CCOc1ccccc1NC(=O)CSc1nc2cc(O)ccc2c(=O)n1-c1ccc(OC)c(OC)c1	none
CCN(CC)c1ccc(/C=N/NC(=O)c2cccc(S(=O)(=O)Nc3ccccc3OC)c2)c(O)c1	Jurkat NFkB inh 59.5, KLF5 inhibitor 74.4, aSyn UTR inh 95.2 | KLF5 inh confirm 79.1 | IEC-6 tox trip 33.5 | Jurkat NFkB conf 55.2
Cc1ccc(-c2cc(-c3ccccc3[N+](=O)[O-])[nH]n2)c(O)c1	none
COc1ccc(S(=O)(=O)N2CCCCCC2)cc1C(=O)N1CCN(c2ccccc2C)CC1	none (no result: ANO1 block, KLF5 inhibitor, aSyn UTR inh)
CC(C)(C)c1ccc(/C=N/Nc2cccc(C(=O)O)c2)cc1	none
